Results on 40 compounds are retold here after PubChem BioAssay (NCI).

The structures appear in SMILES notation. Values joined by “and” are separate entries in the source; they are usually repeats but may differ in a detail not shown here. Equal entries are not always repeated. This is part of a sample that, as a whole, favours compounds with a hit. Of some 83,000 tested, about 20% had one in any assay.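 Plates (96-well) were seeded with cells, treated with compound at one concentration, and incubated for 48 hours before percent growth was determined.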 Active and inactive are the calls of the source. The calls were made as follows: active = growth percent below 10; inactive = the rest.

The assay relates to MDA-MB-468 breast. Nature of the assay: NCI-60 one-dose screen, 48 h (100 = growth as untreated, 0 = no growth, -100 = all killed). The note with it: 10 µM unless noted.
Turning to `CC(=O)Nc1cccc2c1CCCC2`, the growth is 100% (inactive) and 91.1% (inactive). On to `O=C(Nc1cccc2c1C(=O)c1cccc(NC(=O)c3ccc(C(=O)Nc4cccc5c4C(=O)c4cccc(NC(=O)c6ccccc6)c4C5=O)cc3)c1C2=O)c1ccccc1`, for which the growth was 91.3% (inactive). Regarding `C/C(C=O)=C\c1ccc2c(c1)OCO2`, the growth was 94.8% (inactive). To `CC1=CC(=Nc2ccc(N(C)C)cc2)C=C(C)C1=O` belongs 15% (inactive); to `CCCCCCNC(=O)Oc1ccc(/C(=C(\C)c2ccc(Cl)cc2)c2ccc(OCCCN(C)C)cc2)cc1`, 92% (inactive); to `COc1cc2c(c(OC)c1OC)CCC(c1cccc(C(=O)Nc3cccc(Cl)c3)c1)O2` (stereo not given), 77.4% (inactive). As for `OCCN1CCN(CC/C=C2/c3ccccc3Sc3ccc(C(F)(F)F)cc32)CC1`, the growth is 68.4% (inactive). As to `CCCN1CCN(c2ccc3nc(-c4ccc5nc(-c6ccc(OCC)c(OCC)c6)[nH]c5c4)[nH]c3c2)CC1`, the growth was -77.2% (active). Regarding `CCOC(=O)C1CCNC(=O)C1=O` (stereo not given), the growth is 99.5% (inactive). With `CCCCCCCCCCCCCCCCCC1=NC(C)(C)CN1C(C)(C)CO`, the growth is -100% (active).

Regarding `COc1cc(-c2nn(-c3cccc(NC(=O)c4cccc(C(F)(F)F)c4)c3)cc2-c2ccncc2)ccc1Cl`, the growth is -19.4% (active). Turning to `Nc1cc(N)c2cccnc2c1O`, the growth is 48.2% (inactive).

Consider `COc1ccc(-n2c(SCc3cc(OC)c(OC)c(OC)c3)nc3ccc(C)cc3c2=O)c(OC)c1`, for which the growth was 17.1% (inactive). Regarding `O=C(O)CNS(=O)(=O)c1ccc(OCCOc2ccc(S(=O)(=O)NCC(=O)O)cc2)cc1`, the growth was 97.7% (inactive). Take `COc1ccc(C2[C@@H](Cl)C(=O)N2c2cc(OC)c(OC)c(OC)c2)cc1Cl` (stereo not given in full): the growth is 2.32% (active). Turning to `COc1cccc(-c2nc3sccn3c2-c2ccnc(NCCCNS(=O)(=O)c3c(Cl)cccc3Cl)c2)c1`, the growth was 49.3% (inactive).

For the compound `COc1ccc(C(=O)N2c3ccccc3Sc3ccccc32)c(OC)c1`, the growth is 0.159% (active). For the compound `Cc1ccc2[nH]c(=O)c3c(c2c1)OC(N)=C(C#N)C31c2cc(Br)ccc2-c2ccc(Br)cc21`, the growth is 55.4% (inactive). Regarding `N=C1CCC(=N)c2c1c(O)c1ccccc1c2O`, the growth was 93.7% (inactive). `COc1ccc(C2SCC(=O)N2NC(=O)c2ccc(NC(=O)c3ccccn3)cc2)cc1OC` (stereo not given): the growth was 104% (inactive). Take `O=S1(=O)CCC(N(/N=C/c2ccco2)c2ccccc2)C1` (stereo not given): the growth was 108% (inactive).

On to `Cc1cc(NN=C(c2ccc(O)cc2)c2ccc(O)cc2)c([N+](=O)[O-])cc1[N+](=O)[O-]`, for which the growth is 92.8% (inactive). In the case of `O=C1Nc2cc(Cl)ccc2/C1=C\c1ccc(OCc2ccccc2)cc1`, the growth is 98.5% (inactive). With `COC(=O)c1nc(-c2ccccc2)oc1S(=O)(=O)NCC(c1ccc(Cl)cc1)N1CCCCC1` (stereo not given), the growth was 37% (inactive). With `N#C/C(=C\c1ccc(-c2ccccc2F)o1)c1nc(-c2ccco2)cs1`, the growth was -11% (active). Take `COC12C=C/C(=C(/C(=O)OCc3csc(SC)n3)C(=O)CCCCCCCCC3(OC)C=C/C(=C(/C(=O)OCc4cnc(SC)s4)C(=O)CCCCCCCC1)O3)O2` (stereo not given): the growth is 29.5% (inactive). Consider `Cc1cc(C)c2c(N)c3cccc(C)c3nc2n1`, for which the growth was -54.4% (active).

`CC/C=C\C[C@H]1C/C=C2/C(=O)C=C[C@@H]2C/C=C\CCCC(=O)O1`: the growth was -33.6% (active).

Take `CNC(=O)c1c(I)c(NC(C)=O)c(I)c(C(=O)O)c1I`: the growth was 102% (inactive). With `O=C(c1ccccc1)C(O)C(Br)(CBr)c1ccccc1` (stereo not given), the growth was 50.7% (inactive). Consider `O=C(c1ccc(Nc2nccc(NCCCNc3ccnc4cc(Cl)ccc34)n2)cc1)N1CCCCC1`, for which the growth was 29.5% (inactive). `COc1ccc(/C=N/NC(=O)CSc2nc(-c3cnccn3)cc(-c3cccs3)c2C#N)cc1`: the growth is 83.1% (inactive).

In the case of `Cn1cc(-c2nc(-c3c[nH]c4c(Cl)nccc34)cs2)c2cc(Br)ccc21`, the growth was 19.9% (inactive). Take `N#CCNc1ccc(C(=O)O)cc1`: the growth was 92.8% (inactive).

Take `COC(=O)/C=C1/SC(=Nc2ccc([N+](=O)[O-])cc2)N(CCc2c[nH]c3ccccc23)C1=O`: the growth is 86% (inactive). As for `Brc1ccc(SCN(CSc2ccc(Br)cc2)Cc2ccccc2)cc1`, the growth is 98.3% (inactive). For `N#Cc1ccc(C2C3=C(CCCC3=O)OC3=C2C(=O)c2ccccc2C3=O)cc1` (stereo not given), the growth is -16.1% (active).

With `C/C=C(/C(=O)NC(N)=O)C(C)C`, the growth was 117% (inactive). To `CCCC(=O)OCC1OC(n2cnc3c(=S)nc(N)[nH]c32)C(OC(=O)CCC)C1OC(=O)CCC` (stereo not given) belongs 47.7% (inactive); to `Ic1ccc(Nc2nc3nonc3nc2Nc2ccc(I)cc2)cc1`, -4.36% (active).
